Bioassay records as filed in PubChem BioAssay.
Shown are actives, neighbours in structure and some others; about 5.7% of the full set was active somewhere.
D3 ag = activates the human D3 dopamine receptor. P35462. D3R DiscoveRx beta-arrestin cells, luminescence, 90 min. max activation, %. 0.58% of 410,000 active. AID 652048; in the data active means max activation above about 30%
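Cells at 1500/well, incubated overnight, then treated with pinned compounds (dopamine as control) for 90 min at 37 degrees C. DiscoveRx reagent added for 30 - 60 minutes at room temperature; luminescence read.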
HEK293 tox = cytotoxic in the GLP-1 receptor inverse agonist counter-screen; HEK293 cAMP-luciferase reporter cells, luminescence, 24 h; Potency, µM (top dose mostly 38.3 µM), most hits filed as inhibitors; 0.13% of 410,000 active; AID 624418;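 further: loss of luciferase light is scored as toxicity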
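A 23 nL compound transfer followed 12 hours of cell culture at 37 deg C; exposure then lasted 24 hr. Luciferase assay detection reagent was dispensed and plates read for luminescence after a 12 min room-temperature wait.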
D3 antag = D3 dopamine receptor (human) antagonism; 2.5% of 360,000 active; D3R cells, DiscoveRx beta-arrestin luminescence, antagonist mode; active compounds read low; P35462; max response, negative = inhibition, %; in the data active means max response below about -50%; inconclusive means no clear call, values can overlap the other calls
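Cells expressing the human receptor were seeded at 1500 cells/well, incubated overnight at 37 degrees C in 5% CO2, then exposed to library compounds with dopamine controls for 90 minutes at 37 degrees C before luminescent detection.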
GLP1R ag = GLP-1 receptor (human) agonism; AID 624172; P43220; HEK293 GLP-1R CRE-luciferase, luminescence, 4-6 h; cells express a hypersensitive GLP-1R form; 0.007% of 380,000 active; Potency, µM (series often up to 45.6 µM), actives largely listed as activators
GLP1R inv ag = acts as inverse agonist at human GLP-1 receptor; Potency, µM (titrated, usually from 38.3 µM), usual class: inhibitors; AID 624417; 1.6% of 410,000 active; HEK293 GLP-1R CRE-luciferase, luminescence, 24 h; GLP-1R form is constitutively active; further: nearly all actives have a fitted effect of over 55% in size
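qHTS in 1536-well format: reporter HEK293 cells expressing constitutive GLP-1R activity in DMEM + 10% Nu serum, 24 hr with compounds at 37 deg C, luminescence read after 12 min with detection reagent.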
ClpP mod = qHTS Assay for Activators of ClpP. ATP-dependent Clp protease proteolytic subunit (Bacillus subtilis (strain 168)), P80244. 1.9% of 340,000 active. Potency, µM (titrated, usually from 57.5 µM). purified B. subtilis ClpP, FRET peptide cleavage, 20 min. AID 651965, 2013; active means well fitted falling curve with a large enough effect; inconclusive means small, poorly fitted or top-dose-only effect; inactive means no such curve, though single readings can be large or run the other way; further: the source files actives as falling curves though it sought activators and does not explain the sign; nearly all actives have a fitted effect of over 65% in size
Target sequence (P80244 whole entry, looked up): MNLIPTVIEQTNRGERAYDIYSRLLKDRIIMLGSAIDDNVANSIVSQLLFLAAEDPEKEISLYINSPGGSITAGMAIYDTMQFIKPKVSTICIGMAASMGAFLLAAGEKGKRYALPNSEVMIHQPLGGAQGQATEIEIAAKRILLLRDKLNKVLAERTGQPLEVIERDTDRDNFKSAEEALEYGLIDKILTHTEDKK
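ClpP 10 microg/mL final, pH 8 Tris/KCl buffer with BSA, glycerol, Tween-20; compound pinned in; FRET-FV substrate; RT 20 min; Ex320/Em430; ΔFRET vs ADEP 5.8 microM, DMSO, no enzyme.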
Hits are given with their value; . = inactive; ? = inconclusive; / = not tested or not shown. Unless noted, the call rests on the fitted dose curve; in most records, active means well fitted curve in the direction sought with a large enough effect; inconclusive means small, poorly fitted or top-dose-only effect, or another doubt; inactive means no such curve, though single readings can be large; an effect the other way counts as inactive or inconclusive.

SMILES	D3 ag	HEK293 tox	D3 antag	GLP1R ag	GLP1R inv ag	ClpP mod
COc1cc(C(=O)NC2CC3CCCC(C2)N3Cc2ccccc2)cc(OC)c1OC (stereo not given)	.	.	-94.7	.	.	.
C=C1NN(Cc2ccc(OC)cc2)C(=O)N1c1ccccc1	/	/	/	/	/	.
CCOc1ccc2c(C)nc(NC3=NC(C)(C)C=C(C)N3)nc2c1	.	.	.	.	?	4µM
Cc1ccc(NC(=O)Cn2c(/C=C/c3ccccc3)nc3ccccc32)cc1C	.	.	.	.	.	28.2µM
COc1ccc2oc(-c3ccco3)cc(=O)c2c1	.	.	.	.	.	.
CCN(Cc1ccccc1)S(=O)(=O)c1cc(C(=O)NC2CCCCCC2)ccc1OC	.	.	.	.	2.24µM	.
CCCCOc1ccc(C(C)NC(=O)c2cccc(Nc3nc4ccccc4n4nnnc34)c2)cc1 (stereo not given)	.	.	/	/	.	.
O=C(Cn1c2c(c(-c3ccccc3)cc1=O)CCCC2)N1CCCCCC1	.	.	.	.	13µM	.
CC1(c2nnnn2-c2ccc3c(c2)OCCO3)CCC(=O)N1CCc1ccc(O)cc1 (stereo not given)	.	.	.	.	.	.
Cc1cccc(OCc2nc(CC(=O)Nc3ccc(C)cc3C)cs2)c1	.	.	/	/	?	.
S=c1[nH]cc(-c2ccccc2)n1-c1ccccc1	.	?	.	.	?	.
COc1cc2c(cc1OC)-c1cc(N3CCCCCC3)nc(=O)n1CC2	.	.	.	?	.	25µM
Cn1c2ccccc2c2c(C(=O)N3CCN(c4ccc(F)cc4)CC3)cn(C3CCCCC3)c(=O)c21	.	.	/	/	?	?
Nc1[nH]c(C(=O)c2ccccc2)c(-c2ccccc2C(F)(F)F)c1C(=O)NCCc1c[nH]c2ccccc12	.	?	.	.	?	.
CC(C)CC1(C)NC(=O)N(CC(=O)Nc2ccc3c(c2)CCC3)C1=O (stereo not given)	.	.	-55	.	?	/
COc1ccc(-c2cc(C(=O)N3CCCC3)c3ccccc3n2)cc1OC	.	.	.	.	.	.
N/C(=N\OC(=O)c1ccc([N+](=O)[O-])cc1Cl)c1ccccn1	.	.	.	.	1.78µM	/
CCCCCCCCCCCCCCCCCCOC[C@H](COP(=O)([O-])OCC[N+](C)(C)C)OC	/	/	/	.	/	/
Cc1cc(O)c(C(c2ccccc2)N2CCN(c3ccccc3)CC2)c(=O)n1Cc1ccco1 (stereo not given)	.	.	/	/	?	.
O=C(NOCC1CC1)c1ccc(F)c(F)c1Nc1ccc(I)cc1Cl	.	/	/	/	/	/
COc1ccc(C(c2nnnn2-c2ccc(OC)cc2)N2CCN(C/C=C/c3ccccc3)CC2)cc1 (stereo not given)	.	.	-89	.	?	.
COCCCNC(=O)CC(NS(=O)(=O)c1ccc(Cl)cc1)c1ccco1 (stereo not given)	.	.	.	.	.	.
CCN([C@H](CO)CC(C)C)S(=O)(=O)c1ccccc1	.	.	.	.	.	.
CCc1ccc(CN2CCN(C(=O)c3ccco3)CC2)cc1	69	.	.	.	?	.
CC(C)C(=O)Nc1ccc(/C=C2\C=Cc3ccccc32)cc1	/	/	/	/	/	.
SMILES	D3 ag	HEK293 tox	D3 antag	GLP1R ag	GLP1R inv ag	ClpP mod
COc1ccc(-c2nn(-c3ccc(C)c(Cl)c3)c3c2cnc2cc(OC)c(OC)cc23)cc1	.	.	/	/	.	.
C(=C\c1ccccc1)/CN1CCN(C(c2nnnn2C2CCCCC2)C2CC2)CC1 (stereo not given)	.	.	.	.	?	.
C=C1CCN([C@@H](CC(C)C)C(=O)NCCC(C)C)S(=O)(=O)c2ccccc21	.	.	-50	.	?	.
Cc1cc(C)n(C(C)CC(=O)Nc2cccc(C#N)c2)n1 (stereo not given)	.	.	/	/	.	.
CCCC(=O)NC(C)c1nc2ccccc2n1Cc1ccccc1 (stereo not given)	.	.	/	/	.	.
Cc1cc(C)nc(SCc2csc(N)n2)n1	.	.	-51	.	.	.
CCN(C(=O)COc1ccc2ccc(=O)oc2c1)C1CCCCC1	.	.	.	?	.	25.1µM
O=C(CCCN1CCN(c2ccccn2)CC1)c1ccc(F)cc1	.	.	.	.	.	.
